In paper PMC4336329 (PLoS ONE, 2015):
The whole screen tested about 310,000 compounds, of which about 14,000 (4.5%) showed an effect of 50% or more. The effect is printed as a negative number. Many of the other results were omitted from the sample, so strong results are more common in it than they were.

Target: human ether-à-go-go-related gene (hERG) potassium channel (human, UniProt Q12809)
Experiment: primary screen, population patch clamp on CHO cells stably expressing hERG; higher = less effect of the substance
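Also: peak tail current of the secondary pulse compared with the same well before compound.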

human ether-à-go-go-related gene (hERG) potassium channel, sequence (Q12809 whole entry, looked up): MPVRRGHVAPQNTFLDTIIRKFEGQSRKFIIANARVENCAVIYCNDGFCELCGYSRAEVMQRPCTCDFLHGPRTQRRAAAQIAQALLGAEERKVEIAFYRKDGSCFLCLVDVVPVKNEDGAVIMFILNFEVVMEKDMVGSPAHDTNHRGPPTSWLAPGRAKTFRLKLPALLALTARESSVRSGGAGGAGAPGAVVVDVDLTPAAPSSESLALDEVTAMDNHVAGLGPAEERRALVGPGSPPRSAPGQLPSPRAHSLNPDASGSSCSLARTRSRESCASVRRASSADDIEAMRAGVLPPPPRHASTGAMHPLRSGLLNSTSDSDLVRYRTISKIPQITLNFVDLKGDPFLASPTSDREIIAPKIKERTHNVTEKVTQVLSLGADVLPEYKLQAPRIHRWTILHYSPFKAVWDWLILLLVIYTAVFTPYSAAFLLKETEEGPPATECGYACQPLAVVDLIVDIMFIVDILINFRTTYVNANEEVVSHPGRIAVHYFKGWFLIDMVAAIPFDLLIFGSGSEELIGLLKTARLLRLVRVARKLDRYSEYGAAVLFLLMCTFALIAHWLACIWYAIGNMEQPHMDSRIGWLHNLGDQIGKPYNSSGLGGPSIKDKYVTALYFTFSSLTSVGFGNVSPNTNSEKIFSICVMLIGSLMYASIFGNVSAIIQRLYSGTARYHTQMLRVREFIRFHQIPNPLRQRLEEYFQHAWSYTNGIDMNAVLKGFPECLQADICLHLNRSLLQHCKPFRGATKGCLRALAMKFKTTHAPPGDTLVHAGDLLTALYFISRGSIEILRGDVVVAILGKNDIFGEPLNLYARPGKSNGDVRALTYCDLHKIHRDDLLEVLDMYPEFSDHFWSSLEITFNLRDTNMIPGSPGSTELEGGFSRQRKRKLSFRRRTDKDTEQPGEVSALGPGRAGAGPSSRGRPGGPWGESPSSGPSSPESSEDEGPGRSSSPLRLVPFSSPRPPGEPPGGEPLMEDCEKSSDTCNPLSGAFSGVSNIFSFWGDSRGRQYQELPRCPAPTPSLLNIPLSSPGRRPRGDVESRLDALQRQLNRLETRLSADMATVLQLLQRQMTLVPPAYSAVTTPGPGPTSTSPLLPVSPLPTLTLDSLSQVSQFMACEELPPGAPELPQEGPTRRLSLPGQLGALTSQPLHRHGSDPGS

Row | Compound | hERG current change (%, negative = inhibition) at 10uM
1 | CCn1c2c(c3cc(Cl)ccc31)CCCC2=O | 3.71%
2 | Nc1ccc(C(=O)Nc2cccc(NC(=O)c3ccc(N)cc3)c2)cc1 | 17.7%
3 | Cc1cc(C)cc(NC(=O)CN2CCN(C(=O)C3CCCO3)CC2)c1 (centres unmarked) | 7.51%
4 | CC(=O)c1ccc(N2CCN(S(=O)(=O)c3ccc4c(c3)NC(=O)CC(=O)N4)CC2)cc1 | 13.4%
5 | O=C(Nc1ccnn1C1CCN(CCCc2ccccc2)CC1)c1ccccc1 | -80.8%
6 | O=C(Nc1cc(Cl)ccc1-n1cncn1)c1cccc(S(=O)(=O)N2CCOCC2)c1 | -61.9%
7 | CCN(CC)S(=O)(=O)c1ccc(N2CCOCC2)c(NC(=O)c2ccc(F)cc2)c1 | -72.3%
8 | CN(Cc1nc2ccccc2c(=O)[nH]1)C(=O)COc1ccccc1Cc1ccccc1 | -43.3%
9 | O=C(/C=C/c1ccc([N+](=O)[O-])s1)N1CCN(c2ccccc2)CC1 | -37%
10 | CC(CCc1ccccc1)NC(=O)C1CCCN(c2nnc(-n3cccc3)s2)C1 (centres unmarked) | -11.2%
11 | Cc1ccccc1C(=O)c1cccn1CC(=O)NCCC1=CCCCC1 | 20.5%
12 | O=C(Cc1ccccc1)Nc1cc([N+](=O)[O-])ccc1N1CCOCC1 | -36.2%
13 | N#Cc1ccc(-c2nc3ccccc3nc2-c2ccccc2)cc1C#N | 21.7%
14 | O=C(C[n+]1cc2ccccc2c2ccccc21)c1ccccc1.[Br-] | -73.8%
15 | COc1ccccc1NC(=O)C1(C)Cc2ccccc2C(=O)O1 (centres unmarked) | -10.2%
16 | c1ccc(Cn2nnc3cnccc32)cc1 | 2.3%
17 | C/C(=N\NC(=O)Cc1ccccc1)c1cccnc1 | 15.3%
18 | CCOC(=O)c1ccc(N(CC(=O)NCC2CCCO2)C(=O)CCC(=O)Nc2cc(C)on2)cc1 (centres unmarked) | 9.99%
19 | CC(=O)NCCC(=O)Nc1cc(S(=O)(=O)N2CCCCC2)ccc1N1CCCCC1 | -5.37%
20 | CC(=O)N(CCCN1CCOCC1)Cc1ccncc1.Cl | 16.4%
21 | COC(=O)/C=C1\SC(=NC(=O)c2cccc(Cl)c2)NC1=O | -79.5%
22 | COc1cc(C=O)ccc1OCCSc1ccc(C)cc1 | -3.13%
23 | CN(C)C(=O)NC(Nc1cccc([N+](=O)[O-])c1)C(Cl)(Cl)Cl (centres unmarked) | -27.1%

Row | Compound | hERG current change (%, negative = inhibition) at 10uM
24 | CCNC(=O)C(=O)N1CCC2(CC1)OCCN2S(=O)(=O)c1ccc(C)cc1 | 2.81%
25 | CC(=O)c1ccccc1OCC(O)CN1CCN(c2ccccn2)CC1.Cl (centres unmarked) | -39%
26 | O=C(NCCN1CCCCC1)Nc1ccc([N+](=O)[O-])cc1 | -41.4%
27 | C/C(Cn1nnc2ccccc21)=N\OC(=O)c1ccccc1C | -63.9%
28 | CCCc1cc2c(cc1NC(=O)c1ccccc1F)OCO2 | -11.3%
29 | CC(=O)c1ccc(NC(=O)CO/N=C(\C)c2cccs2)cc1 | -8.22%
30 | Cc1ccccc1C(=O)N1CCCC(N2CCN(Cc3ccc4c(c3)OCO4)CC2)C1 (centres unmarked) | -11.7%
31 | COc1ccc(NC(=O)C2=CC(c3ccco3)=NS(=O)(=O)N2C)cc1 | 0.0772%
32 | CCOC(=O)c1c(C)n(C)c2c1cc(OC(C)=O)c1ccccc12 | 19.7%
33 | CN(CCOc1ccc(Cl)cc1)C(=O)C1CCN(C(=O)c2ccc(Cl)cc2)CC1 | -75.4%
34 | Cc1oc(-c2cccc(Cl)c2)nc1CN1CCC(C(=O)NCCCN2CCCC2=O)CC1 | -38%
35 | CC(C)(C)NC(=O)CSc1nc(O)cc(=O)n1-c1ccccc1F | 6.39%
36 | O=C(N/N=C/c1cn(-c2cccs2)nc1-c1ccccc1)c1ccc(O)cc1 | 13.8%
37 | c1ccc(-c2nc(NCCCN3CCOCC3)c3ccccc3n2)cc1 | -34.6%
38 | CC(C)(C#N)NC(=O)c1ccco1 | 4.37%
39 | CC1CCCN(CC(=O)Nc2cccc([N+](=O)[O-])c2)C1 (centres unmarked) | -16.7%
40 | O=C(O)CCNc1nc(C(F)(F)F)nc2ccccc12 | 18.2%
41 | Fc1ccc(NC(=S)Nc2cccnc2)c(F)c1F | 20.1%
42 | Cl.O=C(O)c1ccc(Nc2c3ccccc3nc3ccccc23)cc1 | -2.61%
43 | Cc1ccc(CSCCNC(=O)CN(c2cc(C)ccc2C)S(C)(=O)=O)cc1 | -23.5%
44 | CC(=O)n1nc2nc(C)cc(C)c2c1N | 13.9%
45 | CC(=O)C1C(c2ccc3ncccc3c2)NC(=O)NC1(O)C(F)(F)F (centres unmarked) | 10.9%
46 | Brc1ccc(OCc2nc(-c3ccccn3)n[nH]2)cc1 | -3.04%

Row | Compound | hERG current change (%, negative = inhibition) at 10uM
47 | NC(=O)c1ccc(NC(=O)CN2CCN(Cc3ccccc3)CC2)cc1 | -0.874%
48 | CSc1ccc(S(=O)(=O)N2CCC(C(=O)N3CCOCC3)CC2)cc1 | 2.57%
49 | Cn1c(=O)[nH]c(=O)c2c1nc(SCCN1CCOCC1)n2Cc1ccccc1 | -54.4%
50 | CCOc1ccc2nc(N(CCN(C)C)C(=O)c3ccc4ccccc4c3)sc2c1.Cl | 4.67%
51 | CCCCN(CC)CCCNC(=O)C1CCN(c2ncnc3c2sc2cccc(F)c23)CC1 | -70.3%
52 | CCn1c(SCC(=O)Nc2c(C)n(C)n(-c3ccccc3)c2=O)nc2c1c(=O)n(C)c(=O)n2C | 18.2%
53 | O=C(NNc1ccc([N+](=O)[O-])cc1)C12CC3CC(CC(C3)C1)C2 | 19.5%
54 | COc1cc(C(=O)NNC(=O)c2cc(S(=O)(=O)N(C)C)ccc2N2CCCC2)cc(OC)c1OC | 15.1%
55 | Cc1ccc(S(=O)(=O)/C(C#N)=C/c2c(N3CCC(C(N)=O)CC3)nc3ccccn3c2=O)cc1 | -55.3%
56 | O=C(CCCn1c(SCC(=O)Nc2ccccc2Cl)nc2ccccc2c1=O)NCC1CCCO1 (centres unmarked) | -48.9%
57 | N#CC(C#N)=CN=c1ccn(Cc2ccc(Cl)cc2Cl)cc1 | 7.39%
58 | CCOC(=O)CSc1nc2ccccc2c(=O)n1Cc1ccco1 | -18.1%
59 | Cc1ccc(S(=O)(=O)N2CCCCC2CCNC(=O)C(=O)NCC2CCCO2)cc1 (centres unmarked) | -23.6%
60 | Cc1ccc(OCC(=O)Nc2ccc(S(=O)(=O)Nc3ccccn3)cc2)cc1C | 24.4%
61 | CC(C)C(NC(=O)c1ccccc1Br)c1ccccc1 (centres unmarked) | 11.2%
62 | CCOC(=O)c1cc(=O)[nH]c2ccccc12 | 19%
63 | COC(=O)CSc1nc2c(c(=O)n(C)c(=O)n2C)n1CCC(C)C | -5.54%
64 | CCOC(=O)C1CCN(CC(O)COc2ccc(C(C)(C)C)cc2)CC1.Cl (centres unmarked) | -70.4%
65 | COc1cccc(CN2CCN(C(=O)COc3ccc4ccccc4c3)CC2)c1 | -38.7%
66 | COc1ccc(NC(=O)CSCC(=O)N=c2sccn2C)cc1 | 11%
67 | CC(/C=N/NC(=O)c1c(Br)cnn1C)=C\c1ccccc1 | -13%
68 | CCOc1ccc(OCC)c(NC(=O)C2CCN(S(=O)(=O)c3c(C)[nH]c(=O)[nH]c3=O)CC2)c1 | 7.51%
69 | O=C(NCc1ccccc1CN1CCCC1)c1cccc(S(=O)(=O)N2CCCC2)c1 | -55.1%

Row | Compound | hERG current change (%, negative = inhibition) at 10uM
70 | CCOC(=O)N1CCN(C(=O)c2cc3c(s2)-c2ccc(Cl)cc2S(=O)(=O)C3)CC1 | -66.5%
71 | OC(Cn1c2ccccc2c2ccccc21)C[n+]1cccc2ccccc21.[O-][Cl+3]([O-])([O-])[O-] (centres unmarked) | -33.5%
72 | COCc1ccc(C(=O)N2CCCC(C(=O)c3cccc(C(F)(F)F)c3)C2)o1 (centres unmarked) | -0.276%
73 | O=C(CCCc1nc(-c2ccc(Cl)cc2)no1)Nc1cccnc1 | -24.6%
74 | COC(=O)Cn1c(=O)c(C(=O)CCl)c(N)n(Cc2ccccc2)c1=O | -0.133%
75 | CCN1CCN(c2nc(Nc3ccccc3F)nc(N)c2[N+](=O)[O-])CC1 | -56.6%
76 | Cc1ccc(S(=O)(=O)N2CCCC2)cc1C(=O)N1CCN(Cc2ccccc2)CC1 | -8.29%
77 | COc1ccccc1N1CCN(Cc2nc(N)nc(Nc3ccc(C)cc3)n2)CC1 | -50.3%
78 | O=C(c1ccco1)N1CCN(Cc2cc(=O)c(OCc3ccccc3F)co2)CC1 | -30.4%
79 | CCN(CC)c1ccc(C2C(C(=O)OCCOC)=C(C)NC3=C2C(=O)CCC3)cc1 (centres unmarked) | -5.24%
80 | Cc1cc(C)nc(-n2nc(C)c3c(C(F)F)cc(C)nc32)n1 | 15.3%
81 | c1ccc(Cc2nn3c(COc4ccccc4)nnc3s2)cc1 | 6.61%
82 | COc1ccccc1CNC(=O)Cn1ccc2cc(S(=O)(=O)N3CCCC3)ccc21 | -3.32%
83 | Cc1ccc(N(C(=O)CNC(=O)c2ccco2)C(C(=O)NC2CCCC2)c2cccnc2)c(C)c1 (centres unmarked) | 10.1%
84 | COc1ccc(CN(CCCN2CCOCC2)C(=O)Nc2cccc(Cl)c2)cc1OC | -39.3%
85 | O=C(CSc1nnnn1-c1ccc2c(c1)OCCO2)N1CCN(C(=O)c2ccco2)CC1 | -16.6%
86 | CC(OCC(O)CN(C)CCOc1ccccc1)c1ccc(Cl)cc1 (centres unmarked) | -43.5%
87 | O=C(COC(=O)C1CC(=O)N(c2nc(-c3ccccc3)cs2)C1)c1ccccc1 (centres unmarked) | 26.9%
88 | COc1ccc(/C=N/NC(=O)c2cccnc2)cc1CN1CCc2ccccc2C1 | -17.9%
89 | CCN(CC)C1=NC=CC(c2ccccc2)=CC1C (centres unmarked) | -55.1%
